# Only some compounds are listed: those with a hit (about 8.3% of all), similar ones and a draw of the others.
# Marburg entry inh: qHTS for inhibitors of binding or entry into cells for Marburg Virus. Marburg virus pseudotyped entry inhibition, cell reporter. Potency, µM (top dose mostly 37.8 µM), inactives show at the top dose activity change, negative = inhibition, most hits filed as inhibitors. 1.8% of 300,000 active; calls by dose curve; tested in HEK293 cells; also: potency is read from the fitted curve at half-maximal effect
# Giardia FBPA inh-1: qHTS Assay for Inhibitors of Fructose-1,6-bisphosphate Aldolase from Giardia Lamblia. AID 2451, 2010. 0.71% of 290,000 active. purified Giardia FBPA. Potency, µM (doses to about 59.6 µM), without a hit: top-dose activity, negative = inhibition, most hits filed as inhibitors; also: potency is read from the fitted curve at half-maximal effect; nearly all actives have a fitted effect of over 55% in size
# Target sequence (A8B2U2 whole entry, looked up): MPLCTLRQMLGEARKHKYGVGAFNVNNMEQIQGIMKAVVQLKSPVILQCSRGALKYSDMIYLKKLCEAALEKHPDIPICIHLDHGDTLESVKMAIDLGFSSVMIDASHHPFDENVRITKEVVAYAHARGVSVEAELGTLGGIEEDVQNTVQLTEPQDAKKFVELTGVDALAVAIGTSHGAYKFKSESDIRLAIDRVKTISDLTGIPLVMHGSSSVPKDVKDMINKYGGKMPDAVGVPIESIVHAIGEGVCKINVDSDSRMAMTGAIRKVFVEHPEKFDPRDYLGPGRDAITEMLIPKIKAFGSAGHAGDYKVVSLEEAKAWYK
#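 40 nM FBPA preincubated 10 min at RT with compound (up to 57.5 uM final), then substrate plus GAPDH/TPI/NAD/arsenate coupling and diaphorase/resazurin added. Fluorescence read after 20 min at RT, 525/598 nm.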
# LASV entry inh: qHTS for Inhibitors of binding or entry into cells for Lassa Virus; Lassa virus pseudotype entry inhibition, cell reporter; Potency, µM (top dose mostly 37.9 µM), inactives show top-dose activity change, negative = inhibition, usual class: inhibitors; 1.2% of 300,000 active; AID 540256, 2011; calls by dose curve; tested in HEK293 cells; also: potency is read from the fitted curve at half-maximal effect; nearly all actives have a fitted effect of over 50% in size
# HCV inh: qHTS Assay for Inhibitors of Hepatitis C Virus (HCV); Huh7.5.1 HCVcc-Cre infection, luciferase reporter, 44 h; Potency, µM (highest dose often 41.8 µM), for inactives: at the top dose activity change, negative = inhibition, hits mostly inhibitors; 3.4% of 340,000 active; also: potency is read from the fitted curve at half-maximal effect
#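 Infectious HCVcc-Cre (~0.5 moi) was added to cells just after compound, with cells seeded 4 h earlier at 1,000 per well. Luciferase activity after 44 h culture reported infection; substrate was incubated 15 min at room temperature before reading.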
# HCMV antiviral: qHTS Assay for inhibitors of the human cytomegalovirus (HCMV) | HFF cells, HCMV-luciferase reporter, 72 h; hits give low values | activity change, negative = inhibition, % at 57.5 µM | 4.5% of 410,000 active; in the data active = activity change below about -60%; inconclusive = no clear call, values can overlap the other calls; inactive = above about -39%
#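 Human foreskin fibroblasts infected with luciferase-reporter HCMV at MOI 1 PFU/cell, compounds at two doses. Luciferase measured 72 h post infection; normalized to buffer-only basal and Salinomycin (10uM) controls.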
# FMDV antiviral: High Throughput Screening for Foot and Mouth Disease Virus Antivirals; FMDV antiviral cell-based qHTS; Potency, µM (series often up to 57.9 µM), for inactives: top-dose activity change, negative = inhibition, actives largely listed as inhibitors; 1.2% of 410,000 active; AID 1159524, 2015; calls by dose curve; tested in HEK293T cells; also: read-out not given here; potency is read from the fitted curve at half-maximal effect; nearly all actives have a fitted effect of over 45% in size
# Giardia growth: qHTS Assay for Inhibitors of Fructose-1,6-bisphosphate Aldolase from Giardia Lamblia: Giardia lamblia growth inhibition | Potency, µM (highest dose often 57.5 µM), for inactives: at the top dose activity change, negative = inhibition, most hits filed as inhibitors | AID 2785, 2010 | Giardia lamblia trophozoite growth inhibition | shares compounds with Giardia FBPA inh-1 | 5% of 1,500 active;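 also: potency is read from the fitted curve at half-maximal effect; trophozoites exposed to compound for 48 h at 37 °C; nearly all actives have a fitted effect of over 70% in size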
# Mammalian tox: qHTS Assay for Inhibitors of Fructose-1,6-bisphosphate Aldolase from Giardia Lamblia: Mammalian cellular toxicity. shares compounds with Giardia FBPA inh-1. mammalian cell viability counter-screen, qHTS. Potency, µM (series often up to 57.5 µM), without a hit: top-dose viability change, negative = toxicity, actives largely listed as inhibitors. 4% of 1,500 active. AID 2786, 2010;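 also: Chinese hamster ovary cells used as mammalian cytotoxicity surrogate; viability measured as cellular ATP by luminescence; potency is read from the fitted curve at half-maximal effect; compound exposure lasted 48 h before reading; nearly all actives have a fitted effect of over 60% in size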
# Giardia FBPA inh-2: qHTS Assay for Inhibitors of Fructose-1,6-bisphosphate Aldolase from Giardia Lamblia: Primary screen confirmation. shares compounds with Giardia FBPA inh-1. purified Giardia aldolase enzyme activity, qHTS. Potency, µM (series often up to 57.5 µM), inactives show top-dose activity change, negative = inhibition, most hits filed as inhibitors. 5% of 1,500 active. AID 2787, 2010; also: potency is read from the fitted curve at half-maximal effect; nearly all actives have a fitted effect of over 45% in size
# Rabbit FBPA inh: qHTS Assay for Inhibitors of Fructose-1,6-bisphosphate Aldolase from Giardia Lamblia: Rabbit FBPA Selectivity. shares compounds with Giardia FBPA inh-1. Potency, µM (top dose mostly 57.5 µM), for inactives: at the top dose activity, negative = inhibition, actives largely listed as inhibitors. Rabbit muscle FBPA enzyme inhibition, selectivity counter-screen. 4% of 1,500 active; also: potency is read from the fitted curve at half-maximal effect; nearly all actives have a fitted effect of over 60% in size
# Target sequence (P00883 whole entry, looked up): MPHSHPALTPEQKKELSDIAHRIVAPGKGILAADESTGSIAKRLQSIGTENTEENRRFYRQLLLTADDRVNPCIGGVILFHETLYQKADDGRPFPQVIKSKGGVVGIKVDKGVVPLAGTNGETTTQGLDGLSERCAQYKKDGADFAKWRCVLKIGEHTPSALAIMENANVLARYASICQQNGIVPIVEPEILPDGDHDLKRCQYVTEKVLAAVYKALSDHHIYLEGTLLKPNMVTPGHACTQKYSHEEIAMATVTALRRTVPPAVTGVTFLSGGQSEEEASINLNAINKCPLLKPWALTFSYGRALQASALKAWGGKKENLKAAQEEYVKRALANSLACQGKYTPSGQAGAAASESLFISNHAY
# GAPDH coupling: qHTS Assay for Inhibitors of Fructose-1,6-bisphosphate Aldolase from Giardia Lamblia: Coupling assay counterscreen confirmation | Potency, µM (highest dose often 57.5 µM), inactives show at the top dose activity change, negative = inhibition, most hits filed as inhibitors | shares compounds with Giardia FBPA inh-1 | 6% of 1,500 active | GAPDH coupling enzyme counterscreen, biochemical, qHTS; also: potency is read from the fitted curve at half-maximal effect; nearly all actives have a fitted effect of over 55% in size
# * marks the source's active call; other numbers are inactive results; u = inconclusive; x = no result shown; [ ] = remark or other dose. Unless noted, calls follow the shape of the dose curve; as a rule, active = well fitted curve in the direction sought with a large enough effect; inconclusive = small, poorly fitted or top-dose-only effect, or another doubt; inactive = no such curve, though single readings can be large; an effect the other way counts as inactive or inconclusive. % is scaled to controls: 0 for no effect and ±100 for the full control effect.
SMILES,Marburg entry inh,Giardia FBPA inh-1,LASV entry inh,HCV inh,HCMV antiviral,FMDV antiviral,Giardia growth,Mammalian tox,Giardia FBPA inh-2,Rabbit FBPA inh,GAPDH coupling
Cc1cc(C=C2C(=O)N(C)C(=S)N(C)C2=O)c(C)n1-c1cccnc1,-19%,3.2µM*,0%,9%,-35,u,-29%,7%,-12%,-7%,-29%
COc1cccc2c(Cl)c(CC=C(Cl)Cl)c(C)nc12,2%,6%,10%,u,-28,u,x,x,x,x,x
N#CCCn1cnc2c(=S)nc[nH]c21,4%,14µM*,-2%,15%,9,x,-26%,-2%,8%,7%,-13%
Cn1cc(Br)c(C(=O)Nc2ccc3c(C(F)(F)F)cc(=O)oc3c2)n1,x,x,x,u,-5,-10%,x,x,x,x,x
CCOc1ccc(CCNC(=O)c2ccc(Cl)c(S(=O)(=O)N3CCOCC3)c2)cc1OCC,u,x,-22%,u,-25,u,x,x,x,x,x
O=C(NC1CCCCC1)c1ccc2c(c1)OCO2,u,-1%,4%[46.1 µM],-1%,96,48%,x,x,x,x,x
O=C1C=C(N2CC2)c2ccccc2C1=O,x,x,x,x,-23,u,x,x,x,x,x
Cc1ccc(Nc2cc(C)c3c(O)cccc3n2)cc1C,x,u,x,u,19,8%,6%[38.3 µM],-1%,u,u,21µM*
Cc1ccc(C)c(Cn2c3ccccc3c3cnn(CC(=O)NCCCc4ccccc4)c(=O)c32)c1,u,x,3%[46.1 µM],x,-3,9%,x,x,x,x,x
CCC1CCC2(CC1)NNC(=S)NN2,-26%,13µM*,-14%,0%,-62*,-29%,-11%[10.4 µM],6%,-6%,2%,5%
CC1CCCN(CCCNC(=O)c2ccc(NC(=O)C3=CSCCO3)cc2)C1 (centres undefined),x,x,x,8%,-15,-6%,x,x,x,x,x
CCOc1ccc(CCNC(=O)CCCc2nnc3n(CC(C)C)c(=O)c4sccc4n23)cc1,x,x,4%[46.1 µM],x,u,-13%,x,x,x,x,x
CCn1c(CN2CCCCC2)nc2cc(NC(=O)c3ccc([N+](=O)[O-])cc3)ccc21,u,x,-2%[46.1 µM],x,-28,u,x,x,x,x,x
C(=C\c1ccccc1)/CN1CCN(Cc2ccc3c(c2)OCO3)CC1,-13%,7.9µM*,3%,1%,14,-7%,-20%,7%,9%,0%,17%
COc1ccc(-c2cc(=O)c3ccccc3o2)cc1OC,x,7.9µM*,x,x,x,0%,-24%[38.3 µM],u,u,u,-27%
CC(C)CN(c1ccccc1)S(=O)(=O)c1nnc(NC(=O)C2CCCCC2)s1,x,x,13%[46.1 µM],x,5,7%,x,x,x,x,x
CCOCCn1ccc2c(OCC(=O)NCc3ccc(F)cc3)cccc2c1=O,x,x,u,x,18,-18%,x,x,x,x,x
COC(=O)[C@H](CCSC)NC(=O)C/C=C\[C@@H](C)[C@@H](CO)OC,x,-1%[12.9 µM],x,x,x,x,x,x,x,x,x
Cc1ccc(C2c3c(-c4cc(C)ccc4O)n[nH]c3C(=O)N2Cc2ccco2)cc1 (centres undefined),u,x,u,x,-33,-10%,x,x,x,x,x
O=C(CCc1ccccc1)NNC(=O)c1ccccn1,x,18µM*,x,u,-75*,3%,11µM*,u,3%,2%,-4%
O=C(N/N=C/c1ccccn1)c1cccs1,-14%,13µM*,-16%,0%,-19,46%,-25%,-5%,1%,-2%,-1%
Cc1ccccc1C(=O)NC1(C(F)(F)F)N=C(c2ccccc2)N(Cc2ccccc2)C1=O (centres undefined),u,x,-17%[46.1 µM],x,-24,-14%,x,x,x,x,x
COc1ccc(-c2nnc(SCC(=O)NCCc3ccc(OC)c(OC)c3)nc2-c2ccc(OC)cc2)cc1,9%[46.1 µM],x,-26%[46.1 µM],x,13,-16%,x,x,x,x,x
Cc1cccc(NC(=S)Nn2cnnc2)c1C,-4%[46.1 µM],7.9µM*,x,3%,u,1%,u,5%,7%,3%,17%
CN1C(=O)NC(=O)/C(=C\c2ccc([N+](=O)[O-])o2)C1=O,-15%,18µM*,2%[46.1 µM],10%,x,-24%,u,-5%,u,u,u
SMILES,Marburg entry inh,Giardia FBPA inh-1,LASV entry inh,HCV inh,HCMV antiviral,FMDV antiviral,Giardia growth,Mammalian tox,Giardia FBPA inh-2,Rabbit FBPA inh,GAPDH coupling
Nc1cc2nc3ccccc3oc-2cc1=O,x,18µM*,x,0%,-91*,13%,-5%[10.4 µM],-14%,u,-23%,u
CCc1ccc(CN2CCN(C(=O)c3ccco3)CC2)cc1,14%[46.1 µM],28µM*,-30%[46.1 µM],u,-38,-20%,10%,11%,9%,1%,11%
CN1C(=O)NC(=O)/C(=C/c2ccc([N+](=O)[O-])o2)C1=O,u,18µM*,u,12%,-3,u,u,-2%,u,u,u
Nc1ccc(Cl)cc1/C(=N\O)c1ccccc1,-22%,x,x,x,x,x,x,x,x,x,x
NC(=S)N=Nc1c(O)[nH]c2ccccc12,4%,-10%,u,19%,-14,-9%,x,x,x,x,x
COc1cc(CN2CCN(C(=O)c3ccccc3F)CC2)cc(OC)c1OC,x,28µM*,x,-2%,37,-6%,1%[10.4 µM],-13%,0%,8%,11%
O=C(NC(=S)Nc1nc2ccccc2s1)c1ccco1,u,5µM*,u,-6%,58,23%,7.9µM*,u,-3%,12%,8%
